# Anthrax LF prot – Bacillus anthracis LF protease inhibitors, primary screen, biochemical, multiplex microsphere, MLPCN library | multiplex microsphere protease cleavage assay | 360,000 compounds, 0.12% hits | inhibition, % at 10 µM | Lethal factor (Bacillus anthracis), P15917; further: plate controls were buffer without enzyme for full effect and enzyme alone for no effect
# MazEF act – activators of E. coli MazEF toxin-antitoxin RNase, primary screen, biochemical, fluorescence, uHTS; Endoribonuclease toxin MazF (Escherichia coli (strain K12)), P0AE70; FAM/BHQ RNA-DNA oligo cleavage fluorescence, 5 h; activation, % at 20 µM; 350,000 compounds, 0.32% hits; AID 504720, 2011; in the data active means activation above about 50%
# Target sequence (P0AE70 whole entry, looked up): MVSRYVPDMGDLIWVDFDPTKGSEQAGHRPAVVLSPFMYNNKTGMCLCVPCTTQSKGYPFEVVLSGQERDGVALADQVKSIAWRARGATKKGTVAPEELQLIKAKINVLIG
# BoNT-A LC inh2 – BoNT/A light chain protease inhibitors, primary screen, biochemical, flow cytometry, MLPCN library. Botulinum neurotoxin type A light chain protease (Clostridium botulinum A str. ATCC 3502). multiplex microsphere protease substrate cleavage. inhibition, % at 10 µM. 360,000 compounds, 0.17% hits; further: plate controls were buffer without enzyme for full effect and enzyme alone for no effect
# Bead autofluor – counter-screen for toxin protease inhibitors: compound fluorescence. compound autofluorescence counterscreen, microsphere flow cytometry; hits give high values. fluorescence intensity (no concentration beside the values). 360,000 compounds, 3.1% hits. AID 624483; in the data active means fluorescence intensity above about 16000; inconclusive means no clear call, values can overlap the other calls
# BoNT F protease – BoNT/F light chain protease inhibitors, primary screen, biochemical, flow cytometry, MLPCN library | inhibition, % at 10 µM | Multiplex microsphere protease cleavage assay | AID 588497, 2011 | 360,000 compounds, 0.22% hits | Botulinum neurotoxin type F light chain protease (Clostridium botulinum); in the data active means inhibition above about 35%, passing the limit was not always enough; inconclusive means no clear call, values can overlap the other calls; further: plate controls were buffer without enzyme for full effect and enzyme alone for no effect
# * marks the source's active call; other numbers are inactive results; ? = inconclusive; . = no result given. This is a sample that favours compounds with a hit; in the whole collection about 3.7% have one here. Unless noted, no stated cut-off is given here; in the data, active means inhibition above about 30%; inconclusive means no clear call, values can overlap the other calls; inactive means below that.
SMILES,Anthrax LF prot,MazEF act,BoNT-A LC inh2,Bead autofluor,BoNT F protease
NCC12CC3CC(CC(O)(C3)C1)C2,-3,-2,0,12747,2
Cc1ccc2c3c(cccc13)-c1ccccc1C2=O,44*,-36,74*,6102,28
CCOC(=O)Nc1ccc(OC(=O)Oc2ccc(NC(=O)OCC)cc2)cc1,6,9,0,3468,2
Cc1ccc(S(=O)(=O)c2c(C)cc(C)nc2Cl)c(C)c1,0,2,?,22797*,-2
N#CC1=C(N)C(C#N)(C#N)C(c2cccnc2)C2CN(C(=O)OCc3ccccc3)CC=C12 (centres undefined),-5,7,0,2454,3
O=C(O)CC1(C(=O)O)CC2C=CC1C2 (centres undefined),-1,5,0,3824,-7
CCC(/C=C1\Sc2ccc(OC)cc2N1CCO)=C\c1sc2ccc(OC)cc2[n+]1CCO,-26,0,40*,1224,-120
Cc1ccc(-c2noc(CNc3ccccc3)n2)cc1,-3,0,?,21856*,-1
COc1ccc(N2C(=O)CSC23C(=O)N2c4c(cccc43)C(C)=CC2(C)C)cc1 (centres undefined),-4,-8,-1,16577*,-4
Cn1ccsc1=NC(=O)c1ccc(S(C)(=O)=O)cc1,-1,9,0,5643,-2
C=CCN1C(=O)/C(=C2/Sc3ccc(OC)cc3N2CC)SC1=S,18,752*,-1,4070,?
O=C(Cn1cc([N+](=O)[O-])cn1)N1N=C(C(F)F)CC1(O)C(F)F (centres undefined),0,7,2,22225*,4
Cc1noc(C)c1COc1ccccc1C(=O)NCCOc1ccccc1,-14,0,-115,?,-185
Cn1c(O)c(/C=N/c2ncccn2)c(=O)n(C)c1=O,4,1,2,21865*,4
O=C(NC1CCC(O)CC1)c1ccc2c(c1)S(=O)(=O)N=C1CCCCCN12 (centres undefined),-1,2,-1,5818,-10
CCNC(=O)c1sc(-c2ccccc2)nc1C,1,-2,?,21235*,-4
CCNC(=O)n1nccc1C(C)Oc1cccc(C(F)(F)F)c1 (centres undefined),-2,-1,2,21560*,0
Cn1nc(C(C)(C)C)cc1C(=O)Nc1nc2c(s1)C(=O)CC(C)(C)C2,1,-2,0,22625*,2
CCOc1cc(C(=O)Nc2cccc3ncccc23)cc(OCC)c1OCC,-1,10,1,20303*,-2
COc1ccc(Cl)cc1C(=O)NNC(=O)CCNS(=O)(=O)c1ccccc1,0,1,-1,4473,-1
Cc1ccc(OCCOCCNC(C)C)c(Br)c1,1,2,0,2340,-6
C=CCNc1nc2c(c(=O)[nH]c(=O)n2C)n1CC(O)COc1ccc2ccccc2c1 (centres undefined),-1,5,-5,3096,-13
O=C(O)CCC(=O)N1CCc2cc(S(=O)(=O)NC3CCCC3)ccc21,2,-10,-2,21391*,-3
COc1ccc(-c2cc3nc(NCCNC(C)=O)n(C)c(=O)c3s2)c(C)c1,0,.,-1,4126,-3
COc1cc(-c2[nH]ncc2CN2CCN(c3cccc(C)n3)CC2)cc(OC)c1OC,1,8,-1,4599,-2
SMILES,Anthrax LF prot,MazEF act,BoNT-A LC inh2,Bead autofluor,BoNT F protease
Cc1cc(C(=O)CSc2nnc(N)s2)c(C)n1CCc1ccc(Cl)cc1,-3,-2,?,22078*,-2
CCCCc1ccc(Nc2nc(CCC)cc(=O)[nH]2)cc1,0,3,0,2387,-7
COc1cc(OC)c(NC(=O)c2cncn2-c2ccc(F)cc2)cc1Cl,-4,3,0,5812,-10
O=C(/C=C/c1cccc(Cl)c1Cl)OCC(=O)N1CCOCC1,2,-2,0,4281,4
CC(C)C(OC(=O)C1CCCO1)C(=O)NC1CCCC1 (centres undefined),-3,2,2,18597*,1
CC(=O)Nc1cc(-c2ccc(F)cc2)cn2c(-c3ccc(S(C)(=O)=O)cc3)cnc12,7,.,0,4113,6
O=C(NC1CCCN(Cc2ccccc2F)C1)c1cccs1 (centres undefined),-1,8,0,6244,-2
Cc1ncoc1C(=O)Nc1ccc(Oc2ccccc2)cc1,-3,4,3,19937*,-2
Cc1cccc(NC(=O)CSCC(=O)Nc2cc(Cl)ccc2N2CCOCC2)c1,-4,2,-1,6175,6
COc1ccc(NC(=O)c2ccco2)cc1NC(=O)c1ccco1,-7,-3,0,9627,-2
CCOC(=O)c1nn(-c2ccccc2)c(C#N)c1N,-1,5,0,2015,-1
N#C/C(=C/c1ccc(N2CCCCC2)o1)C(=O)Nc1ccc2ccccc2c1,39*,-133,26,60126*,65*
CCOC(=O)c1c(C)c(C(=O)NCCCOC(C)C)c(C)n1C,-6,6,2,19718*,2
Cc1ccc2ncc([N+](=O)[O-])n2c1,-1,-1,3,21684*,4
COc1ccc(-c2cn3c(C)c(C(=O)N4CCCc5ccccc54)sc3n2)cc1,0,-7,-1,5869,-2
COc1ccc(Nc2nc(N3CCCC3)nc(N3CCCC3)n2)c(OC)c1,-4,-3,-1,20538*,-3
CCN(CC)S(=O)(=O)c1cccc(NC(=O)CC2CCCC2)c1,5,-37,-3,3152,7
O=C(Oc1c(CN2CCOCC2)cc(Cl)c2cccnc12)c1ccc(F)cc1,-4,-1,2,22240*,0
O=C(OCCN1CCCCC1)c1ccc(O)cc1,1,2,3,21154*,5
COCCNCc1cc(C)n(-c2cc(S(=O)(=O)N3CCOCC3)ccc2N2CCCC2)c1C,-3,6,-1,6086,-18
CCOc1ccc2nc(N3CCOCC3)nc(C)c2c1,5,0,1,5871,1
CC1CN(C2=NC(=O)/C(=C3/C(=O)N(Cc4ccc(F)cc4)c4ccccc43)S2)CC(C)O1 (centres undefined),32*,34,?,4079,?
CCOc1cc2[nH]c(=S)n(Cc3ccc(C)o3)c(=O)c2cc1OCC,-5,9,?,17111*,-5
O=C(C1CCCN(S(=O)(=O)c2ccc(Br)cc2)C1)N1CCN(Cc2ccccc2)CC1 (centres undefined),-60,4,-234,55843*,-391

# High-throughput results as filed in PubChem.
